Laboratory results taken from PubChem BioAssay AID1347071 (National Center for Advancing Translational Sciences (NCATS), 2019).
Hit rate of the full screen: of about 410,000 compounds, about 260 (0.063%) were called active. Inconclusive results (about 2%) are left out. Calls come from the whole dose curve; as a rule, active = well fitted activation curve with a large enough effect; inconclusive = small, poorly fitted or top-dose-only effect; inactive = no such curve, though single readings can be large or run the other way. What follows is part of a selection rich in actives, with near analogues and random picks from the rest. A call without a number means that no potency is given here.

Test: qHTS for compounds that reverse cellular toxicity of Amyloid beta (A-beta) peptide in yeast: Primary Screen; note: nearly all actives have a fitted effect of over 55% in size
Conditions: yeast expressing A-beta42, growth rescue, OD600, 48 h; series mostly up to 46.1 µM
How it was run: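 Yeast growth medium received pinned compounds, then yeast cells expressing toxic A-beta were added; plates incubated at 30 C for 48 hr. Growth read as absorbance at 600 nm, normalized to DMSO and equimolar FeCl3 plus clioquinol controls.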
Potency is the fitted concentration of half-maximal effect.

| Compound | Potency |
| --- | --- |
| CCc1ccccc1NC(=O)N1CCN(C(=O)c2nsc3ccccc23)CC1 | inactive |
| CCC(=O)Nc1ccccc1-c1nc2ccccc2n(CC(=O)Nc2ccc(C)c(C)c2)c1=O | inactive |
| CCOC(=O)c1cnc2c(C)cc(C)cc2c1Nc1ccc(N2CCOCC2)cc1 | inactive |
| CC(=O)N1CCCc2ccc(NS(=O)(=O)c3ccc(F)cc3F)cc21 | inactive |
| CCCNc1ncnc2c1c(-c1ccccc1)cn2-c1ccc(OCC)cc1 | inactive |
| COC(=O)c1ccc(C2C(C(=O)Nc3ccccc3)=C(C)Nc3nc4ccccc4n32)cc1 (stereo not drawn) | inactive |
| O=C(CCC1N=C2c3ccccc3N=C(SCc3ccccc3F)N2C1=O)NCCc1ccccc1 (stereo not drawn) | inactive |
| COc1ccccc1NC(=O)c1sc2nc(C)c(C(=O)Nc3ccc(Cl)cc3)c(-c3ccc(Br)cc3)c2c1N | inactive |
| Cc1ccc(C2c3[nH]c4ccccc4c3CCN2C(=O)c2cccc(C)c2)cc1 (stereo not drawn) | inactive |
| Cc1ccc(S(=O)(=O)c2nc(-c3cccs3)oc2N2CCCCC2)cc1 | inactive |
| O=C(CSc1nccc(=O)[nH]1)Nc1ccc(N2CCOCC2)c(Cl)c1 | inactive |
| CCOC(=O)c1ccc(NC(=O)Cn2cc(S(=O)(=O)Cc3ccccc3F)c3ccccc32)cc1 | inactive |
| CC1=C(C(=O)OCc2ccc(C)cc2)C(c2c(Cl)cccc2Cl)CC(=O)N1 (stereo not drawn) | inactive |
| CCOC(=O)c1cccc(NC(=O)C(Cc2ccccc2)NS(=O)(=O)c2cccc3nsnc23)c1 (stereo not drawn) | inactive |
| COc1cccc(CNC(=O)CN2C(=O)CCc3cc(S(=O)(=O)N4CCOCC4)ccc32)c1 | inactive |
| CC(C)(C)NC(=O)NC(=O)COC(=O)Cc1ccc(Cl)cc1Cl | 11.2 µM (active) |
| COCCn1c(CCC(=O)Nc2cc(C)ccc2C)nc2cccnc21 | inactive |
| CCCC12CN3CC(C)(CN(C1)C3c1ccccc1Cl)C2=O (stereo not drawn) | inactive |
| CCOc1ccc(CNCCSc2nnnn2C)cc1 | inactive |
| Cc1ccc(-c2nc3ccccn3c2Nc2c(C)cccc2C)o1 | inactive |
| COc1ccc(OC)c(CNC(=O)Cn2nc(C)c3c(C)n(-c4ccccc4)nc3c2=O)c1 | inactive |

| Compound | Potency |
| --- | --- |
| O=S(=O)(Nc1ccc2nc(-c3cccc(Cl)c3)oc2c1)c1ccccc1 | inactive |
| COc1ccc(CNC(=O)Cn2nnc(-c3ccccc3F)n2)cc1 | inactive |
| Cc1ccc(OCCn2c(CNc3ccccc3C)nc3ccccc32)cc1 | inactive |
| CN(Cc1ccccc1)C(=O)c1cc2c(=O)n(C)c3ccccc3c2s1 | inactive |
| Cc1cccc(-n2ccnc2SCC(=O)Nc2cccc3ccccc23)c1C | inactive |
| CCOc1ccc(C(=O)NC(=S)Nc2ccc(N3CCOCC3)c(Cl)c2)cc1[N+](=O)[O-] | inactive |
| Cc1c(NC(=O)C(C)(C)C)cccc1-c1nc2ccccc2s1 | inactive |
| COc1cc(OC)c(OC)cc1/C=C/c1nc2cc3ccccc3cc2c(=O)n1-c1ccc(F)c(Cl)c1 | inactive |
| Cc1ccc2sc(N(Cc3cccnc3)C(=O)C3COc4ccccc4O3)nc2c1C (stereo not drawn) | inactive |
| COc1ccc(-c2cccc(NS(=O)(=O)c3cc(C)c(OC)c(C)c3C)c2)nn1 | inactive |
| CCc1cccc(C)c1Nc1c(-c2ccc(N(C)C)cc2)nc2ncccn12 | inactive |
| Cc1ccc(-c2cc(C(=O)Oc3ccccc3Cl)no2)cc1C | inactive |
| O=C(NC1CC(=O)N(c2ccc(Cl)cc2)C1)C1CCCC1 (stereo not drawn) | inactive |
| O=C(/C=C/c1ccccc1)N1CCN(Cc2cc(=O)n3nc(-c4ccccc4F)sc3n2)CC1 | inactive |
| C=Cc1ccc(Cn2c(C(=O)OC)cc3sc(C)cc32)cc1 | inactive |
| Cc1ccc(C(=O)Nc2ccc3[nH]c(=O)c(=O)[nH]c3c2)cc1 | inactive |
| Cc1ccc(-n2nnnc2CNC(=O)c2ccccc2C)cc1C | inactive |
| Cc1ccc(CNS(=O)(=O)c2ccc(-c3cc(C(F)(F)F)on3)s2)cc1 | inactive |
| Cc1cccc(N2CCN(C3=C(c4ccccc4)C(=O)c4ccccc43)CC2)c1C | inactive |
| COc1cc2nc(SCc3ccc(F)cc3)n3nc(CCn4c(C)nc5ccccc54)nc3c2cc1OC | inactive |
| COc1ccc(-c2nc3ccccc3o2)cc1NC(=O)c1cc([N+](=O)[O-])ccc1N1CCOCC1 | inactive |

| Compound | Potency |
| --- | --- |
| COc1ccc(OC)c(CCNC(=O)CCCn2c(=O)c3cccn3c3cccnc32)c1 | inactive |
| CCN(C(=O)Cn1cc(S(=O)(=O)N2CCN(c3ccccc3F)CC2)c2ccccc2c1=O)c1ccc(C)c(C)c1 | inactive |
| Cc1cc(=O)c2cc(C(=O)Nc3cccc(C)c3C)ccc2[nH]1 | inactive |
| COc1cc(-c2noc(-c3ccc(N4CCCC4)c([N+](=O)[O-])c3)n2)cc(OC)c1OC | inactive |
| CCC1CCCCN1C(=O)Cn1c(=O)n(CCCCCC(=O)NCc2ccccc2)c(=O)c2sccc21 (stereo not drawn) | inactive |
| Cc1onc(-c2ccc(F)cc2F)c1C(=O)Nc1cccc(C(F)(F)F)c1 | inactive |
| CCOC(=O)C1CCN(c2csc3ccc(C)cc3c2=O)CC1 | inactive |
| CCOC(=O)c1ccc(NC(=O)c2c(NCc3cccc(OC)c3)sc3c2CCC3)cc1 | inactive |
| CCOC(=O)c1ccccc1NC(=O)c1nn(-c2ccc(OC)c(Cl)c2)c(=O)c2c1c1ccccc1n2C | inactive |
| CCn1c2c(c(=O)n3ncc(C(=O)N4CCN(c5ccccc5)CC4)c13)CN(Cc1ccc(OC)cc1)CC2 | inactive |
| O=C(NC1(C(F)(F)F)N=C(c2ccccc2)N(C2CCCCC2)C1=O)c1ccccc1F (stereo not drawn) | inactive |
| COc1ccc(NS(=O)(=O)c2cc3c4c(c2)CC(=O)N4CCC3)cc1Cl | inactive |
| Cc1ccc(C)c(Cn2c(=O)n(CCC(=O)NCc3ccc4c(c3)OCO4)c(=O)c3sccc32)c1 | inactive |
| Cc1cc(C)cc(-n2ccnc2SCC(=O)Nc2nc3ccccc3s2)c1 | inactive |
| CC(C)CC(=O)N/C(N)=N/c1nc2ccccc2s1 | 11.2 µM (active) |
| CCOC(=O)C1CCN(C(=O)CSc2c3c(nc4ccc(Cl)cc24)CCCC3)CC1 | inactive |
| Cc1cc2n(n1)C(c1cc(C(C)(C)C)c(O)cc1O)Nc1ccccc1-2 (stereo not drawn) | inactive |
| Cc1csc2nc(COC(=O)c3ccc(NC(=O)COc4ccccc4F)cc3)cc(=O)n12 | inactive |
| COc1cccc(CN2CCc3nc(SCC(=O)Nc4ccccc4)[nH]c(=O)c3C2)c1 | inactive |
| Cc1ccc(Oc2c(C(F)(F)F)oc3c(CN4CCCCC4)c(O)ccc3c2=O)cc1 | inactive |
| N#Cc1nc(/C=C/c2ccc(F)cc2)oc1NC1CCCCC1 | inactive |
